Results as given in PubChem BioAssay.
Activity calls are given as the source filed them. The rule behind the calls is not given here.

Tested on: Aerobactin synthetase IucA (Klebsiella pneumoniae)
Experiment: IucA aerobactin synthetase inhibitors, biochemical, Tocris library, absorbance (AID 1345561);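 note: 100% = enzyme without compound and 0% = no enzyme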
Conditions: purified IucA enzyme assay, absorbance (OD) read-out; active compounds read low;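 tested at 8 µM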

Remaining activity, inactive:
CCOc1cc(CC(=O)N[C@@H](CC(C)C)c2ccccc2N2CCCCC2)ccc1C(=O)O 120%
COCCCC/C(=N\OCCN)c1ccc(C(F)(F)F)cc1 125%
COc1ccccc1N1CCN(CC(O)COc2cccc3ccccc23)CC1 (configuration not stated) 100%
CC(C)NCC(O)COc1ccc(CCOCC2CC2)cc1 (configuration not stated) 100%
COc1cc2nc(N3CCN(C(=O)C4CCCO4)CC3)nc(N)c2cc1OC (configuration not stated) 115%
c1cnc(N2CCN(Cc3ccc4c(c3)OCO4)CC2)nc1 119%
CCOC(=O)c1ncn2c1CN(C)C(=O)c1cc(F)ccc1-2 110%
CC(C)NCC(O)COc1ccc(COCCOC(C)C)cc1 (configuration not stated) 120%
CN1CCC(=C2c3ccccc3C=Cc3ccccc32)CC1 104%
Oc1ccc(C2CNCCc3c2cc(O)c(O)c3Cl)cc1 (configuration not stated) 110%
O=C1CC2(CCCC2)CC(=O)N1CCCCN1CCN(c2ncccn2)CC1 109%
Cc1cccc(C)c1OCC(C)N (configuration not stated) 104%
CN1CCC(=C2c3ccccc3CC(=O)c3sccc32)CC1 118%
CCC1=C(C)CN(C(=O)NCCc2ccc(S(=O)(=O)NC(=O)NC3CCC(C)CC3)cc2)C1=O (configuration not stated) 90.7%
Cn1nnc2c(C(N)=O)ncn2c1=O 102%
CC1CCN(CCCC(=O)c2ccc(F)cc2)CC1 103%
COC(=O)C1=C(C)NC(C)=C(C(=O)OC(C)C)C1c1cccc2nonc12 (configuration not stated) 109%
Nc1nc(N)nc(-c2cc(Cl)ccc2Cl)n1 103%
CCc1c2c(nc3ccc(OC(=O)N4CCC(N5CCCCC5)CC4)cc13)-c1cc3c(c(=O)n1C2)COC(=O)[C@]3(O)CC 108%
COc1ccc(C2CNC(=O)C2)cc1OC1CCCC1 (configuration not stated) 98.4%
O=C(O)/C=C/c1ccc(Cn2ccnc2)cc1 107%
COc1ccc2nc(S(=O)Cc3ncc(C)c(OC)c3C)[nH]c2c1 (configuration not stated) 103%
CCN1CCCC1CNC(=O)c1cc(S(=O)(=O)CC)c(N)cc1OC (configuration not stated) 104%
O=C(NCCO[N+](=O)[O-])c1cccnc1 106%
CNS(=O)(=O)Cc1ccc2[nH]cc(CCN(C)C)c2c1 127%
CCc1nn(CCCN2CCN(c3cccc(Cl)c3)CC2)c(=O)n1CCOc1ccccc1 104%
OCc1cc(C(O)CNCCCCCCOCCCCc2ccccc2)ccc1O (configuration not stated) 115%
